# Only some compounds are listed: those with a hit (about 4% of all), similar ones and a draw of the others.
# Mtb betalactam – beta-lactam sensitization of Mtb H37Rv. inhibition, % at 25 µM. M. tuberculosis H37Rv growth with meropenem, percent inhibition. actives 0.27% (n = 330,000); call rule not given here;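 further: growth measured after seven days incubation then overnight dye step; 0% = bacteria only wells and 100% = bacteria with antibiotic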
# Mtb FBA inh – inhibitors of M. tuberculosis fructose-bisphosphate aldolase. P9WQA3. purified M. tuberculosis FBA, fluorescence read-out. inhibition, % at 1 µM. actives 2.3% (n = 360,000); in the data active means inhibition above about 27%;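 further: 0% = vehicle and 100% = reference inhibitor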
# GDH-TPI counter-1 – inhibits GDH-TPI coupling enzymes, artifact for Mtb FBA screen. AID 588335. GDH-TPI coupled enzyme counterscreen, NADH absorbance. actives 1.2% (n = 360,000). inhibition, % at 4.8 µM;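 further: 0% = DMSO wells and 100% = wells lacking the enzyme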
# MazF activator – MazEF (E. coli) toxin RNase activation. activation, % at 20 µM. actives 0.32% (n = 350,000). P0AE70. FAM/BHQ RNA-DNA oligo cleavage fluorescence, 5 h; in the data active means activation above about 50%
# Target sequence (P0AE70 whole entry, looked up): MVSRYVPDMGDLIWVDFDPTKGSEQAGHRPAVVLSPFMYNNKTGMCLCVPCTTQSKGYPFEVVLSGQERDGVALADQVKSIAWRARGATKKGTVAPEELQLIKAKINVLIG
# CCHF vOTU inh – blocks the CCHF virus ovarian tumor domain protease. CCHFV vOTU protease, Pep-AMC fluorescence. inhibition, % at 11.5 µM. actives 0.55% (n = 370,000); further: 0% = vehicle wells with enzyme and 100% = no enzyme wells
# Mtb FBA confirm – Mtb FBA inhibition, confirmed; inhibition, % at 1 µM; shares compounds with Mtb FBA inh; actives 78% (n = 5,600); purified M. tuberculosis FBA, fluorescence read-out; in the data active means inhibition above about 27%;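 further: 0% = vehicle wells and 100% = reference inhibitor wells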
# GDH-TPI counter-2 – GDH-TPI inhibition counter-screen for FBA inhibitors. shares compounds with Mtb FBA inh. GDH-TPI coupled enzyme counterscreen, fluorescence. inhibition, % at 1 µM. actives 81% (n = 5,600). AID 652141; in the data active means inhibition above about 10%
# * hit, by the source's call; nt = not tested or not shown; + = active, no number. Unless noted, no stated cut-off is given here; in the data, active means inhibition above about 30%; inactive means the rest.
SMILES,Mtb betalactam,Mtb FBA inh,GDH-TPI counter-1,MazF activator,CCHF vOTU inh,Mtb FBA confirm,GDH-TPI counter-2
O=C(CSc1nnc(-c2ccccc2)n1-c1ccccc1)NN=C/C=C\c1ccccc1[N+](=O)[O-],nt,nt,nt,nt,19,nt,nt
C[C@@H]1[C@@H](O)C[C@@]2(CC(=O)c3ccccc3O2)O[C@H]1c1ccccc1,nt,nt,nt,nt,-5,nt,nt
CC(=O)Nc1ccc(S(=O)(=O)C(C#N)c2nc3ccccc3nc2NCCN2CCOCC2)cc1 (stereo not given),-8,56*,13,4,-10,73*,62*
CN(C)CCNC(=O)c1c(NC(=O)c2ccccc2)sc2c1CCCC2,4,40*,22,21,16,114*,109*
O=c1[nH]c2cc3c(cc2cc1CN(Cc1ccc2c(c1)OCO2)Cc1nnnn1CC1CCCO1)OCO3 (stereo not given),35,40*,24,-2,-22,47*,40*
COc1ccc(-c2coc3cc(O)ccc3c2=O)cc1OC,-5,17,21,0,-6,nt,nt
Cn1ccc2c(-c3cccc(C=O)c3)cc3c(c21)C1CCC3O1 (stereo not given),nt,3,nt,nt,9,nt,nt
CC(C)Cn1c(N)c(C(=O)NCC2CCCO2)c2nc3ccccc3nc21 (stereo not given),78,85*,20,-10,-93,60*,35*
Cc1ccc(F)c(NC(=S)Nc2cccc3ccccc23)c1,11,46*,7,nt,-16,55*,50*
Cc1c(NC(=O)COc2ccc3ccc(=O)oc3c2)c(=O)n(-c2ccccc2)n1C,-3,79*,15,3,-18,64*,57*
O=[N+]([O-])c1cc([N+](=O)[O-])c2nonc2c1Nc1ccccc1O,99,-23,-1,8,-1,nt,nt
COc1ccc(-c2ccc3c(c2)O/C(=C\c2ccsc2)C3=O)cn1,2,2,2,12,-3,nt,nt
O=C1c2ccccc2NC(c2ccccn2)N1c1ccccc1F (stereo not given),-26,62*,3,2,-80,+,199*
COCCn1c(=NC(=O)/C=C/c2ccccc2Cl)sc2cc(NC(C)=O)ccc21,-3,4,16,-1,12,nt,nt
Fc1cccc(CCNCc2ccccn2)c1,33,30*,-8,5,6,87*,82*
Cc1cccc2nc(-c3cccnc3)c(NCCC(C)C)n12,-10,29*,4,7,-26,+,+
COc1cc(-c2nc(-c3ccccc3)c(-c3ccc(F)cc3)[nH]2)cc2c1OCO2,6,31*,8,7,-9,103*,71*
O=[N+]([O-])c1ccc(CSc2nnc(-c3cccc(Cl)c3)n2Cc2ccco2)cc1,nt,nt,nt,nt,8,nt,nt
CN(C)c1ccc(-c2ccnc3c2CC(C)(C(=O)NCc2ccco2)O3)cc1 (stereo not given),nt,31*,14,nt,-21,73*,52*
COC(=O)C(C[N+](=O)[O-])C1=C(O)CC(C)(C)CC1=O (stereo not given),nt,nt,nt,nt,4,nt,nt
O=S1(=O)C=CCN1Cc1cn(Cc2ccccc2)nn1,nt,nt,nt,nt,-6,nt,nt
CCOC(=O)C1=C(C(=O)OCC)C2N(Cc3ccc(C(F)(F)F)cc3)c3ccccc3[C@@]23C[C@@H](C(=O)OC)N(S(=O)(=O)c2ccc(OC)cc2)C3=N1 (stereo not given in full),nt,nt,nt,nt,-6,nt,nt
Cc1cc(OCC(=O)NCc2cccnc2)c2c(C)cc(=O)oc2c1,3,68*,12,11,-2,-6,-6
CCOc1ccc(N(CC(=O)Nc2c(C)n(C)n(-c3ccccc3)c2=O)S(=O)(=O)c2cccs2)cc1,nt,nt,nt,nt,-1,nt,nt
COc1ccc(-c2nc(CN3CCN(c4cc(C)nc(C)c4)CC3)c(C)o2)c2ccccc12,97,67*,2,9,-31,45*,43*
O=C(N1CCOCC1)N1CC[C@H]2[C@H](CCCN2Cc2ccccc2)C1,nt,nt,nt,nt,3,nt,nt
Cc1ccc2nc(NCCC(=O)O)nc(-c3ccccc3)c2c1,1,36*,2,-5,-11,48*,48*
COc1cc(/C=N/NC(=O)Cc2c[nH]c3ccccc23)cc(OC)c1OC,-2,1,-3,-2,1,nt,nt
Cn1ccnc1-c1ccc(-c2nccn2C)cc1,3,52*,-7,7,-4,+,186*
Fc1ccc(C2=Nn3c(nnc3C3CCCCC3)SC2)cc1,nt,nt,nt,nt,5,nt,nt

# Screening results (PubChem BioAssay)
